Assay results taken from PubChem BioAssay (NCI).
Compounds without any hit were thinned out: in the full panel of roughly 83,000, 20% have a hit.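 Step 1: grow cells in 96-well plates. Step 2: add test compound at a single concentration. Step 3: incubate 48 h. Step 4: record percent growth.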 Unmarked numbers belong to inactive results. Activity calls are given as the source filed them. How the source made its calls: active means growth percent below 10; inactive means the rest.

How the values were obtained:
Test in all cases: NCI-60 one-dose screen, 48 h (100 = growth as untreated, 0 = no growth, -100 = all killed)
[1] = tested on: NCI-H23 lung; details: 10 µM unless noted
[2] = tested on: NCI-H226 lung; details: 10 µM unless noted
[3] = tested on: NCI-H322M lung; details: 10 µM unless noted
[4] = tested on: HOP-62 NSCLC; details: 10 µM unless noted
[5] = tested on: NCI-H460 lung; details: 10 µM unless noted
[6] = tested on: 786-0 renal; details: 10 µM unless noted
[7] = tested on: MDA-MB-231 breast; details: 10 µM unless noted
[8] = tested on: SF-268 CNS; details: 10 µM unless noted
[9] = tested on: SF-539 CNS; details: 10 µM unless noted
[10] = tested on: HCT-15 colon; details: 10 µM
[11] = tested on: U251 CNS; details: 10 µM unless noted
[12] = tested on: PC-3 prostate; details: 10 µM unless noted
[13] = tested on: SK-MEL-28 melanoma; details: 10 µM unless noted
[14] = tested on: SN12C renal; details: 10 µM unless noted
[15] = tested on: HS 578T breast; details: 10 µM unless noted
[16] = tested on: NCI/ADR-RES ovarian; details: 10 µM unless noted
[17] = tested on: SW-620 colon; details: 10 µM unless noted
[18] = tested on: HCT-116 colon; details: 10 µM unless noted
[19] = tested on: KM12 colon; details: 10 µM unless noted
[20] = tested on: MCF7 breast; details: 10 µM unless noted

COC(C)(C)CCC[C@H](C)C/C=C/C(C)=C/C(=O)OC(C)C
growth [1]: 78.7% | growth [2]: 103% | growth [3]: 108% | growth [4]: 107% | growth [5]: 109% | growth [6]: 85.8% | growth [7]: 102% | growth [8]: 103% | growth [9]: 118% | growth [10]: 101% | growth [11]: 95.9% | growth [12]: 88.7% | growth [13]: 101% | growth [14]: 92.5% | growth [15]: 119% | growth [16]: 91.7% | growth [17]: 105% | growth [18]: 83.6% | growth [19]: 107%

S=P(NC1CCCCC1)(N1CC1)N1CC1
growth [1]: 110% | growth [2]: 113% | growth [3]: 113% | growth [4]: 101% | growth [5]: 82.8% | growth [6]: 101% | growth [7]: 104% | growth [8]: 98.6% | growth [9]: 107% | growth [10]: 108% | growth [11]: 101% | growth [13]: 122% | growth [14]: 98.1% | growth [15]: 114% | growth [16]: 111% | growth [17]: 96.5% | growth [20]: 89% | growth [18]: 93.3% | growth [19]: 110%

CC(N)Cc1ccc(O)cc1 (stereo not drawn)
growth [1]: 108% | growth [2]: 99.2% | growth [3]: 95.5% | growth [4]: 111% | growth [5]: 109% | growth [6]: 98.6% | growth [7]: 106% | growth [8]: 99.4% | growth [9]: 117% | growth [10]: 113% | growth [11]: 106% | growth [12]: 98.8% | growth [13]: 124% | growth [14]: 105% | growth [15]: 103% | growth [16]: 103% | growth [17]: 103% | growth [20]: 100% | growth [18]: 100% | growth [19]: 107%

CNC(C)Cc1ccccc1 (stereo not drawn) (tested in a mixture with another compound)
growth [1]: 99.2% | growth [2]: 99.5% | growth [3]: 89.2% | growth [4]: 98% | growth [5]: 104% | growth [6]: 102% | growth [7]: 120% | growth [8]: 108% | growth [9]: 99.7% | growth [10]: 101% | growth [11]: 89.9% | growth [12]: 92.8% | growth [13]: 105% | growth [14]: 104% | growth [15]: 106% | growth [16]: 104% | growth [17]: 102% | growth [20]: 97.3% | growth [18]: 100% | growth [19]: 99.8%

CCOC(=O)/C(C#N)=C/c1ccc(N(CCCl)CCCl)cc1
growth [1]: 94.9% | growth [2]: 72.2% | growth [3]: 110% | growth [4]: 81.7% | growth [5]: 41.4% | growth [6]: 84.1% | growth [7]: 90.8% | growth [8]: 77.5% | growth [9]: 84.9% | growth [10]: 91.1% | growth [11]: 92% | growth [12]: 69.7% | growth [13]: 99% | growth [14]: 72.4% | growth [15]: 103% | growth [16]: 94.8% | growth [17]: 87.3% | growth [20]: 71.9% | growth [18]: 97% | growth [19]: 106%

CCOC(=O)/C=C(\C)Nc1ccc(N/C(C)=C/C(=O)OCC)c2c1Oc1ccccc1O2
growth [1]: 89.7% | growth [2]: 93.2% | growth [3]: 110% | growth [4]: 117% | growth [5]: 122% | growth [6]: 88.2% | growth [7]: 79% | growth [8]: 107% | growth [9]: 105% | growth [10]: 100% | growth [11]: 99.2% | growth [12]: 103% | growth [13]: 114% | growth [14]: 96.8% | growth [15]: 87.3% | growth [16]: 99.5% | growth [17]: 99.4% | growth [20]: 93.7% | growth [18]: 105% | growth [19]: 97.6%

COc1cc2c(cc1OC)CN(C)C(C)C2 (stereo not drawn)
growth [1]: 101% | growth [2]: 96.8% | growth [3]: 106% | growth [4]: 92% | growth [5]: 106% | growth [6]: 101% | growth [7]: 110% | growth [8]: 96% | growth [9]: 105% | growth [10]: 102% | growth [11]: 101% | growth [12]: 97.4% | growth [13]: 106% | growth [14]: 94.2% | growth [15]: 107% | growth [16]: 101% | growth [17]: 100% | growth [20]: 95.5% | growth [18]: 105% | growth [19]: 102%

C[C@]12CC[C@@H]3C4=C(CC[C@H]3[C@@H]1CC[C@@H]2O)CC(=O)CC4
growth [1]: 98.3% | growth [2]: 94% | growth [3]: 109% | growth [4]: 103% | growth [5]: 105% | growth [6]: 106% | growth [7]: 103% | growth [8]: 99.7% | growth [9]: 103% | growth [10]: 100% | growth [11]: 96.8% | growth [12]: 103% | growth [13]: 107% | growth [14]: 99.5% | growth [15]: 5.03% (active) | growth [16]: 95.8% | growth [17]: 102% | growth [20]: 118% | growth [18]: 102% | growth [19]: 107%
